Source: PubChem
V-ATPase pH: regulators of yeast V-ATPase proton pumping, primary screen, pHLuorin cytosolic pH fluorescence; S. cerevisiae; response, % at 10 µM; 350,000 tested, 0.37% active; AID 504577, 2011; in the data active means response mostly above about 7.3%, no sharp cut-off; inactive means mostly below about 5.4%; further: actives read high
NPR1 activator: GC-A stimulated cGMP production enhancers – HEK293 GC-A cells, cGMP TR-FRET, EC30 ANP, primary screen; 370,000 tested, 0.14% active; activation, % at 10 µM; AID 1671463, 2021; 0% at EC30 ANP, 100% saturating ANP; in the data active means activation above about 40%
NSD2 inh: NSD2 histone methyltransferase inhibitors, primary screen, biochemical, AlphaScreen, single concentration, set 2; NSD2 peptide methylation, 120 min; inhibition, % at 12.5 µM; 310,000 tested, 0.54% active; in the data active means inhibition above about 50%
Target sequence (O96028 whole entry, looked up): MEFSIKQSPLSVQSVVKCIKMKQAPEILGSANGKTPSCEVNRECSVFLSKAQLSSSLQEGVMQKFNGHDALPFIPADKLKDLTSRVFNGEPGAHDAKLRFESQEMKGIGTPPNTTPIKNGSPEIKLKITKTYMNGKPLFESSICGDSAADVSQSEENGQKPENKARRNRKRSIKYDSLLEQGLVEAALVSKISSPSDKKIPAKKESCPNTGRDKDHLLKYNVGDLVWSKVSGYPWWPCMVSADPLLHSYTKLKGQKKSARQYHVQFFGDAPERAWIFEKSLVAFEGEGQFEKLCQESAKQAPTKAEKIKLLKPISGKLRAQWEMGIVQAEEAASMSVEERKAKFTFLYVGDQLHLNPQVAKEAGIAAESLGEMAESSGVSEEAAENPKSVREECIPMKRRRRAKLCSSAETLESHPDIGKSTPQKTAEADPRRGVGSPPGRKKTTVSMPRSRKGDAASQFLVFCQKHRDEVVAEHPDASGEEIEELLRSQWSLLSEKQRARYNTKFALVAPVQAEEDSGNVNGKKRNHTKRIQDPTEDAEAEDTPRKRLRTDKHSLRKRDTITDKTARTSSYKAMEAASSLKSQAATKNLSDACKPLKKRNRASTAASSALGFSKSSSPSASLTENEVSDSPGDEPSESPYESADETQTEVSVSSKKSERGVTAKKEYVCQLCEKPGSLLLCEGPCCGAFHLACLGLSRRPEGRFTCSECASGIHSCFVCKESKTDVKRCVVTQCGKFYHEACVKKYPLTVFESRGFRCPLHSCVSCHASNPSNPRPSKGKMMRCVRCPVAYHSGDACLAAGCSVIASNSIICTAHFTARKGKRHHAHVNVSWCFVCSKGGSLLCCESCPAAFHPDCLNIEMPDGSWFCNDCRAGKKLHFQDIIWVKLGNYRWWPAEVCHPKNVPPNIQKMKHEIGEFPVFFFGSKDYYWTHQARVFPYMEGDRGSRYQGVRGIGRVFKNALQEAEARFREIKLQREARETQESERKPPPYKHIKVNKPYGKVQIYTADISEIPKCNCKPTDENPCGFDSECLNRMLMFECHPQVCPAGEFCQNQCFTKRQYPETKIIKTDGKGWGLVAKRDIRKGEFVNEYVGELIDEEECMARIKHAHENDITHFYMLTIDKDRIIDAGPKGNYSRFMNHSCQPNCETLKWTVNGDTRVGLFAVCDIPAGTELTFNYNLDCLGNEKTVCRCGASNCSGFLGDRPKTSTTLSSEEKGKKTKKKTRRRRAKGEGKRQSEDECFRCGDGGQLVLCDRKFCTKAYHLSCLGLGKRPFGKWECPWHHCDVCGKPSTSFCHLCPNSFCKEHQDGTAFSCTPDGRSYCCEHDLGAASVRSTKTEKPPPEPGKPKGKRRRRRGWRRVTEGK
Efflux pump inh: inhibitors of Candida efflux pumps in yeast, primary screen, S. cerevisiae, Nile Red, multiplex; S. cerevisiae Candida pump triplex; 330,000 tested, 0.44% active; inhibition, % at 10 µM;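 active means plate passing quality check with inhibition over a set limit, or well fluorescence over plate mean plus 4 SD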;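 further: Nile Red retained in pooled yeast measured as flow cytometry median fluorescence; 0% = buffer negative control and 100% = Enniatin B positive control; higher means more Nile Red kept so more efflux inhibition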
NPR2 activator: human GC-B receptor activators, primary screen, HEK293 GC-B cells, cGMP TR-FRET, EC30 CNP. activation, % at 10 µM. 370,000 tested, 0.11% active. AID 1920062, 2024. 0% at EC30 CNP, 100% saturating CNP. Atrial natriuretic peptide receptor 2 (Homo sapiens), P20594;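 active means activation at 10 µM reaching about 35% in either raw or pattern-adjusted values, limit read from the data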
Rce1 inhib: yeast Rce1p protease inhibitors, primary screen, biochemical, fluorescence, cell-free homogeneous | yeast membranes, quenched prenylated peptide cleavage fluorescence | CAAX prenyl protease 2 (Saccharomyces cerevisiae (strain ATCC 204508 / S288c)), Q03530 | calls only | 290,000 tested, 0.27% active;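 active means fall in fluorescence gain of 50% or more versus controls, with final raw signal at or below 3038400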;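 further: plate controls were neutral control wells for no effect and wells lacking membranes for full effect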
Yeast cmpd fluor: flagged as fluorescent in efflux inhibitor counter-screen | 1,700 tested, 4% active | S. cerevisiae AD/pABC3, compound fluorescence, flow cytometry | fluorescence ratio to DMSO, % at 10 µM | shares compounds with Efflux pump inh;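 active means fluorescence ratio to DMSO above its plate's cutoff, the plate mean ratio plus 5 SD, cut at about 210% in these data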;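 further: unstained yeast with no Nile Red so the signal is compound autofluorescence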
CaMdr1 efflux inh: inhibitors of Candida albicans Mdr1 efflux, confirmation, flow cytometry, singleplex, Cherry Pick1 set. shares compounds with Efflux pump inh. S. cerevisiae AD/CaMDR1, Nile Red efflux. inhibition, % at 10 µM. 1,700 tested, 1% active. AID 588518, 2011; in the data active means inhibition above about 26%;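 further: 0% = DMSO vehicle and 100% = reference inhibitor; higher means more Nile Red retained so more efflux inhibition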
Cdr2 pump inh: inhibitors of Candida albicans Cdr2 efflux pump, confirmation, S. cerevisiae AD/CaCDR2, flow cytometry, cherry pick 1, singleplex. 1,700 tested, 4% active. Nile Red retention ratio vs DMSO, % at 10 µM. shares compounds with Efflux pump inh. Nile Red retention. AID 588520, 2011; in the data active means Nile Red retention ratio vs DMSO above about 190%;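 further: higher ratio means more blocking of Cdr2 efflux of the dye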
CaCdr1 efflux inh: inhibitors of Candida albicans Cdr1 efflux pump, confirmation, S. cerevisiae AD/CaCDR1, flow cytometry, cherry pick 1, singleplex. shares compounds with Efflux pump inh. Nile Red efflux. inhibition, % at 10 µM. 1,700 tested, 1% active. AID 588522, 2011;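 active means inhibition above the screen-wide mean plus twice its standard deviation, cut at about 32% in these data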
Starred values were filed as active, the others as inactive; i = inactive; x = no result shown. Shown are actives, neighbours in structure and some others; about 1.6% of the full set was active somewhere.

SMILES | V-ATPase pH | NPR1 activator | NSD2 inh | Efflux pump inh | NPR2 activator | Rce1 inhib | Yeast cmpd fluor | CaMdr1 efflux inh | Cdr2 pump inh | CaCdr1 efflux inh
COc1ccc(S(=O)(=O)N(C)C[C@H]2Oc3c(NC(=O)C4CC4)cccc3C(=O)N([C@H](C)CO)C[C@@H]2C)cc1 | 0 | 1 | x | 1 | 3 | x | x | x | x | x
CN(C)S(=O)(=O)c1cccc(C(=O)N/N=C\c2ccnc3ccccc23)c1 | x | -1 | 7 | x | -8 | x | x | x | x | x
CCOc1cccc(N(C(=O)CCC(=O)Nc2cc(C)on2)C(C(=O)NC(C)(C)C)c2ccc(OC)cc2)c1 (stereo not given) | 1 | -9 | -5 | 0.5* | -9 | i | 110 | 0 | 120 | 0
CC(=O)c1c(C)nc(-c2ccc(Cl)cc2)nc1N | 0 | 1 | x | 0 | 0 | i | x | x | x | x
COc1ccc(S(=O)(=O)N(C)C[C@H]2Oc3c(NC(=O)NC4CCCCC4)cccc3C(=O)N([C@H](C)CO)C[C@@H]2C)cc1 | 1 | 1 | x | 131* | 3 | x | 127 | 28* | 97 | 17
COc1ccc(S[C@]2(C(=O)NCc3ccccc3)CC(=O)N[C@@H]2c2ccc(OC)cc2)cc1 | x | 2 | x | x | 3 | x | x | x | x | x
CCN(CC)CCCN(Cc1cc2cc3c(cc2[nH]c1=O)OCO3)C(=O)Nc1ccccc1OC | 4 | 1 | 8 | 0 | 4 | i | x | x | x | x
Cc1cc(C(=O)NC2CC(C)(C)Cc3c2cnn3-c2cccc(F)c2)n(C)n1 (stereo not given) | 5 | -1 | -1 | 0 | -3 | i | 106 | 0 | 123 | 0
Cc1ccccc1CN1CCCCC(NC(=O)c2ccccc2F)C1=O (stereo not given) | x | 1 | x | x | -2 | x | x | x | x | x
CN(C)c1ccc(/C=C/C(=O)c2c(O)c3ccccc3oc2=O)cc1 | 8 | 2 | 1 | 1.4* | -7 | i | 182 | 2 | 223* | 1
COc1ccc(C(=O)/C=C(\C)Nc2ccc(NC(C)=O)cc2)cc1 | -2 | -4 | 7 | 0 | -3 | i | x | x | x | x
COP(=O)(OC)C(NC(=O)OCc1ccccc1)C(C)C (stereo not given) | x | 2 | x | x | -4 | x | x | x | x | x
O=[N+]([O-])c1ccccc1S(=O)(=O)N1CCC(c2cn3ccccc3n2)CC1 | x | 1 | 10 | x | -2 | x | x | x | x | x
CN(C)S(=O)(=O)Nc1ccc(NS(=O)(=O)N(C)C)c(S(=O)(=O)c2ccccc2)c1 | 5 | 1 | -3 | 0.7* | 6 | i | 106 | 0 | 109 | 0
COc1cccc2sc(Nc3nnc(-c4cccs4)o3)nc12 | -4 | -1 | x | 0.7* | 5 | i | 94 | 0 | 91 | 0
COC(=O)C[C@H]1CC[C@H]2[C@H](COc3ccc(NS(=O)(=O)c4ccccc4C)cc3C(=O)N2C)O1 | x | 5 | x | x | -1 | x | x | x | x | x
C=CCn1c(O)c(N=Nc2ccccc2)c2ccccc21 | -8 | 1 | 1 | 0 | 0 | x | x | x | x | x
COc1ccc(S[C@]2(C(=O)N3CCCC3)CC(=O)N(c3ccccc3OC)[C@@H]2c2ccc(OC)cc2)cc1 | x | -2 | x | x | -1 | x | x | x | x | x
COc1ccc(CNC(=O)CCCSc2ccccc2)cc1 | -1 | -5 | 3 | 0 | 2 | i | x | x | x | x
COc1ccc(C(C)n2c(C)c3c(C)nnc(C)c3c2C)cc1 (stereo not given) | x | -1 | 9 | 6.7* | 4 | i | 106 | 0 | 103 | 0
CCC(C)n1cnc2c(c1=O)c1nc3ccccc3nc1n2Cc1ccc(OC)cc1 (stereo not given) | 0 | 53* | 1 | 70* | 54* | i | 100 | 0 | 123 | 1
NC1=NC[C@H](Cc2ccccc2)N1CC1CCCCC1 | 6 | 2 | x | 0 | 3 | i | x | x | x | x
COc1ccc(C(=O)Nc2sc3c(c2C#N)CCN(C(C)=O)C3)cc1 | -2 | -2 | 1 | 0.8* | -2 | i | 99 | 0 | 90 | 0
CC(C)(C)OC(=O)NCCCc1ccc2c(c1)[C@]1(CCC[C@@H](OCc3ccccc3)[C@@H]1NC(=O)CCc1ccccc1)C(=O)N2Cc1ccccc1 | x | 3 | x | x | 3 | x | x | x | x | x
COc1cc2c(cc1NC(=O)CSc1nnc(Cc3cccs3)n1Cc1ccco1)oc1ccccc12 | 1 | -7 | 1 | 0 | -1 | i | 91 | 0 | 93 | 0
SMILES | V-ATPase pH | NPR1 activator | NSD2 inh | Efflux pump inh | NPR2 activator | Rce1 inhib | Yeast cmpd fluor | CaMdr1 efflux inh | Cdr2 pump inh | CaCdr1 efflux inh
O=C(CSc1nnc(-c2ccccc2F)o1)N1CCCC1 | 2 | 1 | 5 | 0 | -1 | i | x | x | x | x
Cc1ccccc1OCC(=O)Nc1nnc(-c2ccncc2)s1 | 1 | -3 | -1 | 0 | -2 | i | 101 | 0 | 114 | 0
CNC(=O)N(O)C1N(c2ccccc2)C(=S)SC1(C)C (stereo not given) | 1 | 5 | -1 | 8.0* | 3 | i | 99 | 0 | 114 | 0
CC(C)CC(=O)Nc1nc(-c2ccc(S(=O)(=O)N3CCOCC3)cc2)cs1 | 4 | 4 | -1 | x | 3 | i | x | x | x | x
Cc1cccc(-c2cccc3c4c([nH]c23)[C@@H]2C[C@H](N(C)C(=O)Nc3ccccc3C)[C@H]([C@H](C)O)C(=O)N2CC4)c1 | x | -10 | x | x | -9 | x | x | x | x | x
C[C@H](CO)N1C[C@H](C)[C@H](CN(C)S(=O)(=O)c2ccc(C#N)cc2)OCc2cnnn2CCCC1=O | 0 | 5 | x | x | 3 | x | x | x | x | x
CCOc1ccc(NC(=O)CSc2nnc(Cc3cccn3C)n2-c2ccc(F)cc2)cc1 | 2 | 2 | x | 0 | 0 | i | 95 | 0 | 110 | 0
COc1ccc(/C=C/C(=O)Nc2cccc(S(=O)(=O)N3CCCC3)c2)cc1OC | 4 | -6 | -5 | 1.1* | -2 | i | 108 | 0 | 88 | 0
CC(=O)N(C)c1ccc(NC(=S)NC(=O)/C=C/c2ccco2)cc1 | 1 | 5 | 6 | 0.6* | 5 | i | 106 | 0 | 98 | 0
CCN1C(=O)CC(N2CCOCC2)C1=O (stereo not given) | 0 | 3 | 1 | 0 | 6 | i | x | x | x | x
